Reference: ChEMBL document CHEMBL3988442, “University of Dundee, Small-Polar-MMV Screening Library” (2021)

Target: Shiga toxin 2 (Escherichia coli O157:H7) (UniProt P09385+P09386)
Experiment: E. coli 0.157:H7 Shiga Toxin SOP - stx2 screening assay
Type: functional
Set-up: scale not given: direction of the effect not stated beside the values
Settings: 30 µM

| SMILES | Percent Effect |
| --- | --- |
| COCCCC1CCCN(C(=O)CCc2cc(O)no2)C1 (stereo not given) | -0.726% |
| CCOc1ccc(NC(=O)CN2CCN(c3nccn3C)CC2)cc1 | -64.8% |
| O=C(c1cc(F)ccc1F)C1CCN(C(=O)c2cccnc2O)CC1 | 27.8% |
| CC(=O)N1CCN(C(=O)CCOc2ccc(C(C)C)cc2)CC1 | 38.9% |
| Cc1cnn(CC2CCCN2C(=O)c2cc3c(F)cccc3[nH]2)c1 (stereo not given) | -37.3% |
| CN1CCc2c(C#N)c(NCc3ccco3)n3cnnc3c2C1 | -1.51% |
| CN(C)C(=O)COC1COC2(CCN(S(C)(=O)=O)CC2)C1 (stereo not given) | -11.5% |
| Cc1nnc2n1CCN(C(=O)c1cc(Cl)c[nH]1)C2 | 2.46% |
| Cc1nccn1CC1CCCN1S(=O)(=O)Cc1ccon1 (stereo not given) | -23.9% |
| CCOCC1CN(C(=O)c2cccn2C)Cc2cnn(CC3CC3)c21 (stereo not given) | -5.56% |
| CN(Cc1ccco1)[C@@H]1CN(Cc2ccco2)[C@@H]2CCCO[C@H]12 | 0.222% |
| COc1cccc(S(=O)(=O)N2CCC(O)(CN(C)C)C2)c1 (stereo not given) | 11.2% |
| c1cnn(CC2CN(Cc3noc(C4CC4)n3)CCO2)c1 (stereo not given) | 5.97% |
| CC(NC(=O)CSCC(=O)Nc1ccccc1)c1ccccc1 (stereo not given) | 16.8% |
| Cc1cnc2n(c1=O)CC(C(=O)Nc1cccc3cccnc13)CS2 (stereo not given) | 23.5% |
| COc1cc(NC(=O)Cn2ccc3sc(C)cc3c2=O)cc(OC)c1 | 0.557% |
| CCc1ccc(OCC(O)CN2CCN(S(C)(=O)=O)CC2)cc1 (stereo not given) | 22.4% |
| CC(=O)N1CCC(c2cc(C(F)(F)F)n3ccnc3n2)CC1 | -9.96% |
| O=C(N1CCOCC1)[C@@]12CCO[C@@H]1CCN(Cc1ccccc1F)C2 | -21.7% |
| CCNC(=O)[C@@H]1C[C@H](NC(=O)c2ccccc2C#N)CN1CCCSC | 0.196% |

| SMILES | Percent Effect |
| --- | --- |
| Cc1cnn(CC2CCCCN2Cc2cc(C)on2)c1 (stereo not given) | -7.45% |
| CC1CCN(CCCNS(=O)(=O)c2cccc(F)c2)CC1 | -61.6% |
| Cc1ccc(OC2(C(=O)O)CCN(C(=O)c3nc(C)oc3C)CC2)cn1 | 0.158% |
| c1coc(-c2nnc(CN3CCCC(CN4CCCCCC4)C3)o2)c1 (stereo not given) | -14.6% |
| CN(CCc1ccccc1)c1cnn(CC(=O)N2CCSCC2)c(=O)c1 | -15.1% |
| Cc1cc(C(=O)N2CCCCC2c2nc(C)cs2)[nH]n1 (stereo not given) | -15.7% |
| Cc1nc(C)n(CC2CCCN(Cc3nnc(C(C)(C)C)o3)C2)n1 (stereo not given) | 1.5% |
| Cc1noc(CN(Cc2ccc3c(c2)OCO3)C2CCCC2)n1 | 30.6% |
| N#Cc1ccc(CN2CCC(c3ccnn3CCO)CC2)cc1 | 23.2% |
| Cn1nccc1CNC(=O)Nc1cc(C(F)(F)F)c[nH]c1=O | 21% |
| CC1CCN(CCNC(=O)c2cncnc2C(C)C)CC1 | -18.7% |
| CC(OCC1CC1)C(=O)N1CCCN(c2ncccc2C#N)CC1 (stereo not given) | 27.5% |
| CNCC(=O)N1CCCC(c2cccc(Nc3nc(C)cc(C)n3)n2)C1 (stereo not given) | -1.86% |
| CC(C)c1cc(CNC(=O)N2CCC(Cc3cnn(C)c3)C2)on1 (stereo not given) | 11% |
| O=C(CC1CN(Cc2ccccc2)CCO1)NC1CCCC1 (stereo not given) | 1.42% |
| CCS(=O)(=O)CCNC(=O)c1ccc(-c2ccc(C)cc2)cc1F | -42.5% |
| CCc1nc(CC(=O)N2CCCC2Cn2cccn2)cs1 (stereo not given) | 10.2% |
| COc1cccc2c1ccn2CCC(=O)N1CCCC(C(=O)O)C1 (stereo not given) | -30.4% |
| Cc1cc(NC(=O)CN2CCCC2c2noc(C(C)C)n2)n(C)n1 (stereo not given) | 5.27% |
| CCN(C)c1ncnc2c1CCN(C(=O)c1ccno1)CC2 | -5.46% |
